Compound activity from PubChem.
Pin1 inhibitor: human Pin1 inhibition. Potency, µM (doses to about 115 µM), usual class: inhibitors. Q13526. actives 0.009% (n = 390,000). Pin1 FP peptide displacement, HiFluor488, 10 min; active = well fitted inhibition curve with a large enough effect in the polarisation, with a control signal flat, not every such curve was filed as active; inconclusive = small, poorly fitted or top-dose-only effect, or effect the other way, or a change in a side signal; inactive = no such curve, though single readings can be large or run the other way; the % refers to the polarisation
Target sequence (Q13526 whole entry, looked up): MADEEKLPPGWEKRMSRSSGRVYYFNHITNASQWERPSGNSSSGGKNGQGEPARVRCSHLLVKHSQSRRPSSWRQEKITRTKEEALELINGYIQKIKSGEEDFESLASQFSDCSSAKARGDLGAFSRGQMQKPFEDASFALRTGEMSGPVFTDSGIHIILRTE
Nrf2 activator: activates Nrf2 signaling; AREc32 ARE-luciferase reporter (MCF7-derived line), luminescence, 24 h; Potency, µM (doses to about 46.1 µM), usual class: activators; AID 624171; actives 0.31% (n = 410,000); note: nearly all actives have a fitted effect of over 65% in size
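Each well held 1000 AREc32 cells, which were incubated with compound for 24 hr at 37 deg C after overnight attachment, and ARE reporter activity was quantified by firefly luciferase luminescence.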
Nrf2 block: Nrf2 pathway inhibition. A549 ARE-Fluc reporter, luciferase luminescence, 18-24 h. Potency, µM (highest dose often 46 µM), usual class: inhibitors. actives 2.1% (n = 360,000). AID 504444; note: nearly all actives have a fitted effect of over 60% in size
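A549 ARE_Fluc cells, 5000/well, 5% FBS OPTI-MEM; compounds in dose-response, 18-24 h at 37 °C/5% CO2; CellTiter-Fluor viability read (Ex 405/Em 525), then BugLite luciferase luminescence = Nrf2 activity.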
A549 tox: counter-screen for Nrf2 inhibitors: cytotoxicity in A549 cells. A549 ARE-Fluc cells, CellTiter-Fluor viability, 18-24 h. actives 0.16% (n = 390,000). Potency, µM (doses to about 46 µM), most hits filed as inhibitors
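Cytotoxicity counterscreen: CellTiter-Fluor fluorescence was measured in A549 ARE_Fluc cells after 18-24 h of compound exposure in a concentration series. The subsequent BugLite luminescent read reports ARE-luciferase activity.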
Large screens that a line does not name were inactive. A selection: hits, their analogues and other compounds. The true share with any hit is near 2.2%. Unless noted, calls come from the whole dose curve; as a rule, active = well fitted curve in the direction sought with a large enough effect; inconclusive = small, poorly fitted or top-dose-only effect, or another doubt; inactive = no such curve, though single readings can be large; an effect the other way counts as inactive or inconclusive.

CCC(NC(=O)Nc1nnc(C(F)(F)F)s1)(C(F)(F)F)C(F)(F)F	Nrf2 block 3.7µM, A549 tox 7.3µM
COc1ccc(CCNC(=O)c2ccc3ccccc3n2)cc1OC	Nrf2 block 23.1µM
COc1cc(OC)c(C(=O)NCc2nc(-c3ccccc3)no2)cc1OC	none
O=C(Nc1cc(Br)ccc1O)c1cc(-c2ccco2)on1	Nrf2 activator 4.5µM, Nrf2 block inconclusive
CC(C)c1ccc(NC(=O)CSc2n[nH]c(=O)n2Cc2ccco2)cc1	Nrf2 block 10µM
COc1ccc2[nH]c3c(c2c1)CCN1C(=O)C(CC(=O)NCC24CC5CC(CC(C5)C2)C4)C[C@H](C(=O)N2CCOCC2)[C@@]31CCC1CCCC1 (stereo not given in full)	Nrf2 block 20.6µM
CCN(c1ccccc1)S(=O)(=O)c1ccc2[nH]cc(C(=O)NCc3ccc(C)cc3)c(=O)c2c1	none (no result: Nrf2 block)
COc1ccc(NC(=O)c2cc(S(=O)(=O)N3CCCCCC3)cn2C)cc1Cl	none (no result: Nrf2 block)
Cc1ccc(Cl)cc1NC(=S)NCCCSC1CCCCC1	Nrf2 block 25.9µM, A549 tox inconclusive
CCn1cc([N+](=O)[O-])c(C(=O)Nc2nc(-c3ccc(C)c(C)c3)c(C)s2)n1	Nrf2 activator inconclusive, Nrf2 block 16µM
C=C1CCN(C(Cc2ccccc2)C(=O)Nc2ccc(OC)cc2)S(=O)(=O)c2ccccc21 (stereo not given)	none (no result: Nrf2 activator)
Cc1ccc(S(=O)(=O)N2CCN(c3nc(C#N)nc4ccccc34)CC2)cc1	none (no result: Nrf2 activator)
C(=C\c1nc(-c2ccccc2)no1)/c1ccccc1	Nrf2 activator 14.1µM, Nrf2 block inconclusive
Cc1sc(NC(=O)CN2CCCC2)nc1-c1ccc2c(c1)CCN2C(=O)c1cccc(F)c1	Nrf2 block 23µM, A549 tox inconclusive
O=C(Nc1cccc(Cl)c1Cl)C1CC(=O)N(c2ccc(Br)cc2)C1 (stereo not given)	Nrf2 block 7.31µM
O=S1(=O)C=C(N2CCCCC2)c2ccccc21	Nrf2 activator 13µM
CC(=O)c1c(C)[nH]c(C(=O)Nc2cccc(C#N)c2)c1C	Nrf2 block inconclusive
CC(C)(C)c1ccc(C(=O)Nc2ccc(CN3CCS(=O)(=O)CC3)cc2)cc1	Nrf2 block 7.31µM
COc1ccccc1C(C[N+](=O)[O-])c1c(N)n(C)c(=O)n(C)c1=O (stereo not given)	Nrf2 activator inconclusive, Nrf2 block 11.6µM, A549 tox inconclusive
Cc1cccnc1NC(=O)c1ccc([N+](=O)[O-])o1	Nrf2 activator 22.4µM, Nrf2 block inconclusive
CCOc1cc(C=C(C(=O)OC)C(=O)OC)ccc1OCc1ccc([N+](=O)[O-])cc1	Nrf2 block 18µM, A549 tox inconclusive
C=Cc1ccc(CSc2nnc(C)n3c2cc2occc23)cc1	Nrf2 block 18.4µM
CCCCCCSc1ccc([C@H]2N[C@@](C)(C(=O)OC)[C@H]3C(=O)N(C)C(=O)[C@@H]23)cc1	Nrf2 block 26µM
CCc1ccc(S(=O)(=O)Nc2c(C)n(C)n(-c3ccccc3)c2=O)cc1	none
CC1(c2nnc(-c3ccncc3)o2)CC(c2c(Cl)cccc2Cl)=NO1 (stereo not given)	none
O=C(C[n+]1cccc2ccccc21)c1ccc([N+](=O)[O-])cc1	Pin1 inhibitor inconclusive, Nrf2 block inconclusive, A549 tox inconclusive
COc1ccc(N2CCN(C(=O)c3[nH]c4ccc(OC)cc4c3C)CC2)cc1	none
O=C(Nc1ccc(Cl)c(-c2nc3ccccc3o2)c1)c1cccc2c(Cl)cccc12	none
CN(CC(=O)Nc1ccc(Cl)cc1)C(=O)c1ccc(N2CCCC2=O)cc1	none
C=C1C=CS(=O)(=O)N(Cc2ccccc2)C1	none (no result: Nrf2 activator)
CC(C)C1C(=O)Nc2ccc(S(=O)(=O)NCc3ccc(Cl)cc3)cc21 (stereo not given)	Nrf2 block 20.6µM
CCCCOc1ccc(C(=O)Nc2onc3c2CCCC3)cc1	Nrf2 block inconclusive
CCn1c(CN2CCCCC2)nc2cc(NC(=O)COc3ccccc3C(C)(C)C)ccc21	none
Cc1nc2ccc(NS(=O)(=O)c3c(F)cc(F)cc3Br)cc2s1	Nrf2 block 20.6µM
CCOc1cc(/C=C2\CN(C)C/C(=C\c3ccc(O)c(OCC)c3)C2=O)ccc1O	Nrf2 activator inconclusive, Nrf2 block 21µM, A549 tox 13µM
COc1ccc(NC(=O)CC2SC(N3CCOCC3)=NC2=O)cc1OC (stereo not given)	Nrf2 block 14.6µM
NC(=O)c1sc2nc3c(c(-c4ccco4)c2c1N)CCC3	Nrf2 block 5.8µM
CC(C)Cn1c(N)c(C(=O)COC(=O)c2cccn2C)c(=O)n(C)c1=O	Nrf2 block 23.1µM
C=C(C)n1c(=O)n(Cc2ccc(C)cc2)c2ccccc21	Nrf2 block 16.4µM
Cc1c(CC(=O)N2CCN(C(=O)C3COc4ccccc4O3)CC2)c(=O)oc2cc(O)ccc12 (stereo not given)	none
CCN(CC)c1ccc(NC(=O)c2c(C)nn(-c3ccc(F)cc3)c2-n2cccc2)c(C)c1	Nrf2 block inconclusive
CCCOc1cccc(C(=O)N(Cc2cc(OC)c(OC)c(OC)c2)C2CCS(=O)(=O)C2)c1 (stereo not given)	none
O=C(CC1SC(N2CCCCC2)=NC1=O)Nc1cccc(C(F)(F)F)c1 (stereo not given)	Nrf2 block 20.6µM
Cc1ccc2nc(Cl)c3cc(C(=O)NC4CCC(C)CC4)sc3c2c1 (stereo not given)	none
Cc1cc(Cl)ccc1NC(=S)NCCCO	none
COc1ccc(-c2nn(-c3ccccc3)cc2/C=C2/SC(=S)N(CCC(=O)O)C2=O)cc1	Pin1 inhibitor inconclusive, Nrf2 block 23.1µM, A549 tox inconclusive
CCN1CCN(Cc2c(O)ccc3oc(C)c(C(=O)Nc4cccc(C(F)(F)F)c4)c23)CC1	none
Cn1c(N)c(C(=O)COC(=O)c2cc(C3CC3)nc3ccccc23)c(=O)n(C)c1=O	none
O=C(CSCc1ccc(F)cc1)N1CCN(c2ccccc2)CC1	Nrf2 block inconclusive
CCc1nnc(NC(=O)c2ccc(Cl)c(S(=O)(=O)N3CCc4ccccc43)c2)s1	none (no result: Nrf2 block)
Cn1c(=O)n(C)c2cc(NC(=O)CCl)ccc21	Nrf2 activator inconclusive, Nrf2 block 18.4µM, A549 tox inconclusive
Cn1nc(C(F)(F)F)c(C(=O)Nc2ccc(F)cc2F)c1Sc1cccc(C(F)(F)F)c1	none
COc1ccc(-c2nc(C#N)c(N3CCc4ccccc4C3)o2)cc1OC	Nrf2 block 20.6µM
Cc1nnc(SCc2ccc(Cl)cc2)c2cc3occc3n12	Nrf2 block inconclusive, A549 tox inconclusive
COc1ccc(NC(=O)c2oc3ccccc3c2NC(=O)C2CCCCC2)c(OC)c1	none
CCNc1nc(C#N)nc(N2CCOCC2)n1	Nrf2 block 16µM (no result: Nrf2 activator)
